Calls of active or inactive are those of the source. The calls were made as follows: active = hit-call score of the fitted dose curve at least 0.9, where 1 is the maximum; inactive = score below 0.9.
test: CCTE_Shafer_MEA_acute_per_network_burst_spike_number_std: CCTE's Neural Acute Assay for Standard Deviation of Number of Spikes in a Network Burst, Shafer Lab (AID 2284020);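 also: fitted for decrease in spike-number SD versus DMSO so actives lower it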
Experimental: CCTE_Shafer_MEA_acute assay is conducted using Axion Biosystems 48 well microelectrode array (MEA) plates and Maestro recording system. Each well of the MEA plate contains a grid of 16 microelectrodes embedded in the culture surface. Electrically active cells, such as neurons, can be cultured over the electrodes, and electrical activity in these cells can be recorded extracellularly. The spontaneous firing of neurons is captured from each electrode on a microsecond timescale providing both temporally and spatially precise data. […] The CCTE_Shafer_MEA_acute assay uses primary cultures of rat cortical neurons. As these cultures mature over time, neural networks develop functional activity and form cohesive networks in which electrical activity can be highly coordinated. Baseline 40-minute recordings are made on days post-plating 13 or 15, followed by a secondary 40-minute recording after chemical exposure.CCTE_Shafer_MEA_acute_per_network_burst_spike_number_std is a component of the CCTE_Shafer_MEA_acute assay. It measures the standard deviation of the number of spikes (action potential firings) in a network burst (temporally-clustered group of spikes across multiple electrodes) during a recording in a microelectrode array (MEA) using Axion Biosystems Maestro 768 channel amplifier with the AxIS adaptive spike detector. The recordings before and after chemical treatment are used to calculate a percent change in the standard deviation of the number of spikes in network bursts in each well.Data from the assay component CCTE_Shafer_MEA_acute_burst_spike_number_std was analyzed into 1 assay endpoint. This assay endpoint, CCTE_Shafer_MEA_acute_burst_spike_number_std, was analyzed in the negative analysis fitting direction relative to DMSO as the negative control and baseline of activity. Using a type of functional reporter, gain or loss-of-signal activity can be used to understand electrical activity.
Spontaneous activity in the cortical cultures was recorded using an Axion Biosystems Maestro 768 channel amplifier and Axion Integrated Studios (AxIS) v1.8 (or later) software. The amplifier recorded from all channels simultaneously (gain = 1200 x; sampling rate = 12.5 kHz/channel): raw signals were filtered with a Butterworth band-pass filter (300-5000 Hz), which filters out slower local field potentials leaving only fast potentials, i.e., "spikes", arising from extracellular currents associated with action potentials (Pine 2006; Wheeler and Nam 2011). On-line spike detection of filtered signals was conducted with the AxIS adaptive spike detector, using a threshold of 8x the root mean squared (rms) noise on each channel. Any electrodes with rms noise levels greater than 5 uV were grounded (e.g., no data were recorded). Once grounded, an electrode was grounded for the duration of the experiment. All recordings were conducted at 37 C. Wells were deemed usable if on the day of the exposure >/= 10 electrodes were active (defined as >/= 5 spikes/min). On DIV 13 or 15, a minimum of three wells from one cortical culture preparation were treated with each compound (0.03-40 uM). Prior to recording baseline activity, each mwMEA plate was placed in the Maestro at 37 C and allowed to sit for 20 min while firing rates stabilized. Baseline activity (40 min) was recorded before the addition of each compound. An additional 40 min of spontaneous activity was recorded in the presence of each compound. Changes in network parameters relative to baseline were assessed following compound treatment.

SMILES	outcome	AC50
OCc1ccccc1	inactive	
CCCCCCCC1CCC(=O)O1 (stereo not drawn)	inactive	
COc1cc2c(c(OC)c1OC)-c1ccc(OC)c(=O)cc1[C@@H](NC(C)=O)CC2	inactive	
c1ccc2cc3ccccc3cc2c1	inactive	
Cc1ncc([C@@H](CCCCCCc2ccc3c(n2)NCCC3)CC(=O)O)cn1	inactive	
O=S(=O)(O)c1ccc(N=Nc2c(O)ccc3cc(S(=O)(=O)O)ccc23)cc1	inactive	
COCc1nnc(-c2ccc[n+]([O-])c2)n1-c1c(Cl)c(Cl)cc2[nH]c(=O)c(=O)[nH]c12		10.9 µM (active)
CCCc1ccccc1	inactive	
C=CCc1cc(S(=O)(=O)c2ccc(O)c(CC=C)c2)ccc1O	inactive	
CCc1ccc(O)c(C(C)(C)C)c1	inactive	
CC(C)C(=O)Nc1ccc([N+](=O)[O-])c(C(F)(F)F)c1		5.47 µM (active)
COc1cc(C(C)C)c2c(c1)S(=O)(=O)N(COc1cc(=O)n3cccc(OCCN4CCCCC4)c3n1)C2=O		1.03 µM (active)
CCCCCCCC/C=C\CCCCCCCC(=O)OC[C@@H](O)[C@H]1OC[C@H](O)[C@H]1O	inactive	
Cn1c(=O)c2[nH]cnc2n(C)c1=O	inactive	
OC(CCl)CCl	inactive	
CCCCC(CC)C(=O)OCCOCCOCCOC(=O)C(CC)CCCC (stereo not drawn)	inactive	
CC[C@H](C)C(=O)O[C@H]1C[C@H](O)C=C2C=C[C@H](C)[C@H](CC[C@@H](O)C[C@@H](O)CC(=O)O)[C@H]21	inactive	
c1ccc(C(O[C@@H]2CCCN(CCc3ccc4c(c3)OCO4)C2)c2ccccc2)cc1	inactive	

Source: PubChem BioAssay (EPA / NIEHS)
